In the supplement of paper PMC6992640:
Where a name gives a salt, the structure may show the parent alone.

Test system: HCI01 (cells of a triple-negative basal-like breast cancer xenograft)
Test: cell viability of combination (% of vehicle); higher = less cytotoxic
Settings: 1 µM; 72 h; partner dose: 10 nM
Method: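 PDX cells were treated for 72 h with each drug at 1 µM plus carfilzomib (10 nM; 100 nM for WHIM2). Luciferase viability is expressed as percent of vehicle.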

**Q.** `Clc1ccc(C(Cn2ccnc2)OCc2ccc(Sc3ccccc3)cc2)c(Cl)c1.O=[N+]([O-])O` (centres undefined) [Fenticonazole Nitrate] + CC(C)C[C@H](NC(=O)[C@H](CCc1ccccc1)NC(=O)CN1CCOCC1)C(=O)N[C@@H](Cc1ccccc1)C(=O)N[C@@H](CC(C)C)C(=O)[C@@]1(C)CO1 [Carfilzomib] was tested. Which “cell viability of combination” value did it give?
**A.** The value was 83.9.

**Q.** With `COc1cc(C(=O)O)ccc1NC(=O)C1NC(CC(C)(C)C)C(C#N)(c2ccc(Cl)cc2F)C1c1cccc(Cl)c1F` (centres undefined) + CC(C)C[C@H](NC(=O)[C@H](CCc1ccccc1)NC(=O)CN1CCOCC1)C(=O)N[C@@H](Cc1ccccc1)C(=O)N[C@@H](CC(C)C)C(=O)[C@@]1(C)CO1 [Carfilzomib] as the compound, how does the “cell viability of combination” value read?
**A.** Its value is 79.1.

**Q.** With `C=C1C(=CC=C2CCCC3(C)C2CCC3C(C)CCCC(C)C)CC(O)CC1O` (centres undefined) [Alfacalcidol] + CC(C)C[C@H](NC(=O)[C@H](CCc1ccccc1)NC(=O)CN1CCOCC1)C(=O)N[C@@H](Cc1ccccc1)C(=O)N[C@@H](CC(C)C)C(=O)[C@@]1(C)CO1 [Carfilzomib] as the compound, how does the “cell viability of combination” value read?
**A.** Its value is 55.4.

**Q.** How did the “cell viability of combination” value turn out when `CNCCC(Oc1ccc(C(F)(F)F)cc1)c1ccccc1.Cl` (centres undefined) [Fluoxetine HCl] + CC(C)C[C@H](NC(=O)[C@H](CCc1ccccc1)NC(=O)CN1CCOCC1)C(=O)N[C@@H](Cc1ccccc1)C(=O)N[C@@H](CC(C)C)C(=O)[C@@]1(C)CO1 [Carfilzomib] was run?
**A.** Its value is 72.4.

**Q.** How did the “cell viability of combination” value turn out when `COc1nc2ccc(Br)cc2cc1[C@@H](c1ccccc1)[C@@](O)(CCN(C)C)c1cccc2ccccc12` [Bedaquiline fumarate] + CC(C)C[C@H](NC(=O)[C@H](CCc1ccccc1)NC(=O)CN1CCOCC1)C(=O)N[C@@H](Cc1ccccc1)C(=O)N[C@@H](CC(C)C)C(=O)[C@@]1(C)CO1 [Carfilzomib] was run?
**A.** Its value is 77.1.

**Q.** Which “cell viability of combination” value does the source give for `CC(C)c1nc(N(C)S(C)(=O)=O)nc(-c2ccc(F)cc2)c1C=CC(O)CC(O)CC(=O)[O-].CC(C)c1nc(N(C)S(C)(=O)=O)nc(-c2ccc(F)cc2)c1C=CC(O)CC(O)CC(=O)[O-].[Ca+2]` (centres undefined) [Rosuvastatin Calcium] + CC(C)C[C@H](NC(=O)[C@H](CCc1ccccc1)NC(=O)CN1CCOCC1)C(=O)N[C@@H](Cc1ccccc1)C(=O)N[C@@H](CC(C)C)C(=O)[C@@]1(C)CO1 [Carfilzomib] here?
**A.** The value was 80.8.

**Q.** How did the “cell viability of combination” value turn out when `CC(=O)c1cc2c(o1)C(=O)c1ccccc1C2=O` [Napabucasin] + CC(C)C[C@H](NC(=O)[C@H](CCc1ccccc1)NC(=O)CN1CCOCC1)C(=O)N[C@@H](Cc1ccccc1)C(=O)N[C@@H](CC(C)C)C(=O)[C@@]1(C)CO1 [Carfilzomib] was run?
**A.** The value was 22.6.

**Q.** `CC(C)C(=O)OCC(=O)[C@@]12O[C@H](C3CCCCC3)O[C@@H]1C[C@H]1[C@@H]3CCC4=CC(=O)C=C[C@]4(C)[C@H]3[C@@H](O)C[C@@]12C` [Ciclesonide] + CC(C)C[C@H](NC(=O)[C@H](CCc1ccccc1)NC(=O)CN1CCOCC1)C(=O)N[C@@H](Cc1ccccc1)C(=O)N[C@@H](CC(C)C)C(=O)[C@@]1(C)CO1 [Carfilzomib] was tested. Which “cell viability of combination” value did it give?
**A.** The value was 108.

**Q.** `CCOc1nc2cccc(C(=O)OC(C)OC(=O)OC3CCCCC3)c2n1Cc1ccc(-c2ccccc2-c2nn[nH]n2)cc1` (centres undefined) [Candesartan Cilexetil] + CC(C)C[C@H](NC(=O)[C@H](CCc1ccccc1)NC(=O)CN1CCOCC1)C(=O)N[C@@H](Cc1ccccc1)C(=O)N[C@@H](CC(C)C)C(=O)[C@@]1(C)CO1 [Carfilzomib] was tested. Which “cell viability of combination” value did it give?
**A.** The value was 77.5.

**Q.** With `CCCCCOc1ccc(-c2ccc(-c3ccc(C(=O)N[C@H]4C[C@@H](O)[C@@H](O)NC(=O)[C@@H]5[C@@H](O)[C@@H](C)CN5C(=O)[C@H]([C@@H](C)O)NC(=O)[C@H]([C@H](O)[C@@H](O)c5ccc(O)cc5)NC(=O)[C@@H]5C[C@@H](O)CN5C(=O)[C@H]([C@@H](C)O)NC4=O)cc3)cc2)cc1` [Anidulafungin] + CC(C)C[C@H](NC(=O)[C@H](CCc1ccccc1)NC(=O)CN1CCOCC1)C(=O)N[C@@H](Cc1ccccc1)C(=O)N[C@@H](CC(C)C)C(=O)[C@@]1(C)CO1 [Carfilzomib] as the compound, how does the “cell viability of combination” value read?
**A.** Its value is 73.7.

**Q.** `CC(C)(C)NC(=O)C1CC2CCCCC2CN1CC(O)C(Cc1ccccc1)NC(=O)C(CC(N)=O)NC(=O)c1ccc2ccccc2n1.CS(=O)(=O)O` (centres undefined) [Saquinavir mesylate] + CC(C)C[C@H](NC(=O)[C@H](CCc1ccccc1)NC(=O)CN1CCOCC1)C(=O)N[C@@H](Cc1ccccc1)C(=O)N[C@@H](CC(C)C)C(=O)[C@@]1(C)CO1 [Carfilzomib] was tested. Which “cell viability of combination” value did it give?
**A.** Its value is 79.5.

**Q.** With `CC1=CC(=O)c2ccccc2C1=O` [Menadione] + CC(C)C[C@H](NC(=O)[C@H](CCc1ccccc1)NC(=O)CN1CCOCC1)C(=O)N[C@@H](Cc1ccccc1)C(=O)N[C@@H](CC(C)C)C(=O)[C@@]1(C)CO1 [Carfilzomib] as the compound, how does the “cell viability of combination” value read?
**A.** The value was 78.2.

**Q.** Which “cell viability of combination” value does the source give for `CC[C@H](C)[C@H]1O[C@]2(CC[C@@H]1C)C[C@@H]1C[C@@H](C/C=C(\C)[C@@H](O[C@H]3C[C@H](OC)[C@@H](O[C@H]4C[C@H](OC)[C@@H](O)[C@H](C)O4)[C@H](C)O3)[C@@H](C)/C=C/C=C3\CO[C@@H]4[C@H](O)C(C)=C[C@@H](C(=O)O1)[C@]34O)O2` [Ivermectin] + CC(C)C[C@H](NC(=O)[C@H](CCc1ccccc1)NC(=O)CN1CCOCC1)C(=O)N[C@@H](Cc1ccccc1)C(=O)N[C@@H](CC(C)C)C(=O)[C@@]1(C)CO1 [Carfilzomib] here?
**A.** The value was 92.6.

**Q.** For `CN1CCN(CCOc2cc(OC3CCOCC3)c3c(Nc4c(Cl)ccc5c4OCO5)ncnc3c2)CC1` [Saracatinib (AZD0530)] + CC(C)C[C@H](NC(=O)[C@H](CCc1ccccc1)NC(=O)CN1CCOCC1)C(=O)N[C@@H](Cc1ccccc1)C(=O)N[C@@H](CC(C)C)C(=O)[C@@]1(C)CO1 [Carfilzomib], which “cell viability of combination” value is on record?
**A.** The value was 66.1.

**Q.** How did the “cell viability of combination” value turn out when `CC1(C)Cc2c(-c3ccccc3)c(-c3ccc(Cl)cc3)c(CC(=O)O)n2C1` [Licofelone] + CC(C)C[C@H](NC(=O)[C@H](CCc1ccccc1)NC(=O)CN1CCOCC1)C(=O)N[C@@H](Cc1ccccc1)C(=O)N[C@@H](CC(C)C)C(=O)[C@@]1(C)CO1 [Carfilzomib] was run?
**A.** The value was 83.7.

**Q.** Which “cell viability of combination” value does the source give for `Cl.Fc1ccc(C2CCNCC2COc2ccc3c(c2)OCO3)cc1` (centres undefined) [Paroxetine HCl] + CC(C)C[C@H](NC(=O)[C@H](CCc1ccccc1)NC(=O)CN1CCOCC1)C(=O)N[C@@H](Cc1ccccc1)C(=O)N[C@@H](CC(C)C)C(=O)[C@@]1(C)CO1 [Carfilzomib] here?
**A.** The value was 90.8.

**Q.** Which “cell viability of combination” value does the source give for `O=C(O)c1cc(O)c(O)c(O)c1` [Gallic acid] + CC(C)C[C@H](NC(=O)[C@H](CCc1ccccc1)NC(=O)CN1CCOCC1)C(=O)N[C@@H](Cc1ccccc1)C(=O)N[C@@H](CC(C)C)C(=O)[C@@]1(C)CO1 [Carfilzomib] here?
**A.** The value was 74.5.

**Q.** For `O=C(NC1CCN(CCCCC2(C(=O)NCC(F)(F)F)c3ccccc3-c3ccccc32)CC1)c1ccccc1-c1ccc(C(F)(F)F)cc1` [Lomitapide] + CC(C)C[C@H](NC(=O)[C@H](CCc1ccccc1)NC(=O)CN1CCOCC1)C(=O)N[C@@H](Cc1ccccc1)C(=O)N[C@@H](CC(C)C)C(=O)[C@@]1(C)CO1 [Carfilzomib], which “cell viability of combination” value is on record?
**A.** Its value is 84.9.

**Q.** Which “cell viability of combination” value does the source give for `CC(C)COc1ccc(CNC(=O)N(Cc2ccc(F)cc2)C2CCN(C)CC2)cc1` [Pimavanserin] + CC(C)C[C@H](NC(=O)[C@H](CCc1ccccc1)NC(=O)CN1CCOCC1)C(=O)N[C@@H](Cc1ccccc1)C(=O)N[C@@H](CC(C)C)C(=O)[C@@]1(C)CO1 [Carfilzomib] here?
**A.** The value was 76.1.

**Q.** Which “cell viability of combination” value does the source give for `Cc1ccc(C(=O)N(CCCN)C(c2nc3cc(Cl)ccc3c(=O)n2Cc2ccccc2)C(C)C)cc1` (centres undefined) + CC(C)C[C@H](NC(=O)[C@H](CCc1ccccc1)NC(=O)CN1CCOCC1)C(=O)N[C@@H](Cc1ccccc1)C(=O)N[C@@H](CC(C)C)C(=O)[C@@]1(C)CO1 [Carfilzomib] here?
**A.** The value was 88.6.

**Q.** How did the “cell viability of combination” value turn out when `Cc1cn(-c2cc(NC(=O)c3ccc(C)c(Nc4nccc(-c5cccnc5)n4)c3)cc(C(F)(F)F)c2)cn1` [Nilotinib(AMN-107)] + CC(C)C[C@H](NC(=O)[C@H](CCc1ccccc1)NC(=O)CN1CCOCC1)C(=O)N[C@@H](Cc1ccccc1)C(=O)N[C@@H](CC(C)C)C(=O)[C@@]1(C)CO1 [Carfilzomib] was run?
**A.** The value was 69.1.

**Q.** With `[O-]n1ccccc1=S.[O-]n1ccccc1=S.[Zn+2]` [Zinc Pyrithione] + CC(C)C[C@H](NC(=O)[C@H](CCc1ccccc1)NC(=O)CN1CCOCC1)C(=O)N[C@@H](Cc1ccccc1)C(=O)N[C@@H](CC(C)C)C(=O)[C@@]1(C)CO1 [Carfilzomib] as the compound, how does the “cell viability of combination” value read?
**A.** The value was 68.3.

**Q.** How did the “cell viability of combination” value turn out when `CC(CCC(=O)O)C1CCC2C3CCC4CC(O)CCC4(C)C3CCC12C` (centres undefined) [Lithocholic Acid] + CC(C)C[C@H](NC(=O)[C@H](CCc1ccccc1)NC(=O)CN1CCOCC1)C(=O)N[C@@H](Cc1ccccc1)C(=O)N[C@@H](CC(C)C)C(=O)[C@@]1(C)CO1 [Carfilzomib] was run?
**A.** The value was 67.4.

**Q.** For `CN1CCC(COc2cnc(-c3cccc(Cn4nc(-c5cccc(C#N)c5)ccc4=O)c3)nc2)CC1` + CC(C)C[C@H](NC(=O)[C@H](CCc1ccccc1)NC(=O)CN1CCOCC1)C(=O)N[C@@H](Cc1ccccc1)C(=O)N[C@@H](CC(C)C)C(=O)[C@@]1(C)CO1 [Carfilzomib], which “cell viability of combination” value is on record?
**A.** The value was 80.4.
